# Reference: ChEMBL document CHEMBL4513216, “Probing the Open Global Health Chemical Diversity Library for Multistage-Active Starting Points for Next-Generation Antimalarials” (ACS Infect Dis, 2020)
# The whole screen tested about 69,000 compounds, of which about 8,600 (12%) showed an effect of 50% or more. The list comes from a sample in which strong results are over-represented; it also holds similar structures and randomly drawn compounds.
# Tested on: Plasmodium berghei
# Experiment: Screen against P. berghei liver stage (PbLuc), transformed with Luciferase, at 10uM
# Assay type: functional, HepG2
# Details: tested at 10 uM
row,SMILES,INHIBITION [%]
1,O=C(O)C1(Cc2cccc(Cl)c2)CCCN(c2ncnc3[nH]ccc23)C1 (configuration not stated),-37.9
2,Cc1cccc(CN2CC[C@@H]3[C@@H]2CCN3C(=O)Cc2ccsc2)n1,63.8
3,CCn1cnnc1CNC(=O)N1CCC(C(=O)NC)CC1,61.3
4,CC(=O)N1CC2(CCCN(Cc3ccc(Cl)cc3)C2)Cc2ccccc21 (configuration not stated),49.1
5,Cc1[nH]c2ccc(CNc3cc(C#N)ccn3)cc2c1C,16.9
6,CN(C)C(=O)N1CCN(C(=O)c2ccccc2)CC2(CNC(=O)C2)C1 (configuration not stated),-0.804
7,CCCS(=O)(=O)CC(=O)Nc1cc(CC(C)(C)C)n[nH]1,-45.9
8,COc1cccc(Cn2c(C3CCNCC3)cc3cccnc32)c1,10.82
9,Cc1cc(Nc2ccc(F)cn2)cc(C2CCN(Cc3ncc[nH]3)C2)n1 (configuration not stated),42.6
10,CS(=O)(=O)N1C[C@H]2N(c3ncccn3)CCC[C@@]2(C(=O)NCC2CC2)C1,35.8
11,CN1CCN(Cc2n[nH]c(=O)n2CC2CCCCC2)CC1,70.3
12,O=C1[C@H]2CN(CC3CCOCC3)C[C@H]2CN1Cc1cccc(F)c1,-53.6
13,NC(=O)C1CCCN(C(=O)c2cnc3c(cnn3C3CCCC3)c2)C1 (configuration not stated),56.6
14,COC1CN(C(=O)OCC(C)C)CCC(=O)N(C)c2ccccc21 (configuration not stated),52.5
15,O=C([C@@H]1CC[C@@H]2[C@@H](CCN2Cc2cccc(F)c2)O1)N1CCCCO1,-7.48
16,O=C1[C@@H]2CC[C@@H](CN(S(=O)(=O)c3ccccc3)C2)N1Cc1cscn1,25.1
17,CC(C)c1noc(CN2CCN(CCO)CC2)n1,-10.875
18,Cc1csc(CN2C[C@@H]3CN(S(C)(=O)=O)CCO[C@@H]3C2)n1,33.1
19,O=S(=O)(NCc1ccc(S(=O)(=O)N2CCCC2)s1)c1ccc(Cl)c(Cl)c1,40.6
20,Cn1cc(CN2CCCC3(COCCN(c4cccnc4)C3)C2)cn1 (configuration not stated),32.2
21,CN(C)C(C(=O)N1Cc2ccccc2C1)c1ccccc1F (configuration not stated),50.8
22,COc1ccc(F)cc1S(=O)(=O)NCCn1cnc(C)cc1=O,41.7
23,CSCCc1n[nH]c2c1CN(S(=O)(=O)c1cn(C)c(C)n1)CC2,-10.8
24,CC(C)(O)CNC(=O)NCc1nccn1CCc1ccccc1,-4.63
25,CCN(c1ccc(C(=O)N2CCCCC2)cc1)S(=O)(=O)CC,40.3
26,CC(=O)N1CC[C@H]2[C@H](C[C@@H](Cn3cncn3)N2c2nccs2)C1,85.4

row,SMILES,INHIBITION [%]
1,Cc1ccnc(OC[C@]23COC[C@H]2CN(C(=O)c2cnccn2)C3)n1,32.2
2,CCN(C(=O)C1CC1)C(c1cccnc1)c1ccc2c(c1)CCO2 (configuration not stated),21.8
3,c1ccc(OCC2C[C@@H]3[C@@H](C2)OCCN3Cc2ccoc2)nc1 (some centres not stated),54.4
4,Cc1cc(C2CCCN2Cc2ccc(S(=O)(=O)N(C)C)o2)on1 (configuration not stated),5.9
5,CC(C)(CN)NS(=O)(=O)c1cccc(F)c1F,19
6,COCc1nc(N(C)C)ncc1C(=O)Nc1cc(C)cc(C)c1,35
7,CC(NC(=O)NCCc1ccc(Cl)s1)c1ccccn1 (configuration not stated),-12.1
8,COc1ncccc1C1CC(=O)Nc2cc(NS(C)(=O)=O)ccc21 (configuration not stated),10.1
9,CCN1CC2(CCC1=O)CCN(Cc1cccc(OC(F)F)c1)CC2,-9.39
10,O=C(CCN1CCC(C(=O)c2cc(F)ccc2F)CC1)NC1CCCC1,36.2
11,CCc1nc(CN2CCOC(CN(C)c3cccnn3)C2)cs1 (configuration not stated),-4.16
12,CCC(CO)N(Cc1cccc(-n2cccn2)c1)Cc1ccccn1 (configuration not stated),25.5
13,CCN1CC(C(=O)NCCCc2nc(C)c(C)s2)CC1=O (configuration not stated),45.8
14,Cc1ccc(C2COCCN2C(=O)c2cccc(N(C)C)c2)o1 (configuration not stated),32.9
15,O=C(c1ccnnc1)N1C[C@@H]2OCCN(CCN3CCCC3)[C@@H]2C1,11.9
16,CC(Nc1ncnc2c1NC(=O)CN2)c1ccccn1 (configuration not stated),14.3
17,Cc1nc(CC(=O)N2CCn3c(nnc3C(C)C)C2)cs1,18.15
18,CC1CN(c2ncccc2C(=O)Nc2cccc3c2CCCC3)CCN1 (configuration not stated),-63.6
19,Cn1cc(CN2CCc3ccc(=O)n(CC4CC4)c3CC2)cn1,89.1
20,Cc1nc(NC(=O)OC(C)(C)C)sc1C(=O)O,46.6
21,Cc1ncsc1-c1nc(CC2CCN(C)CC2)nn1Cc1ccccc1,47.5
22,Cc1occc1C(=O)N1CCc2c(CNS(C)(=O)=O)cncc2C1,6.55
23,O=S(=O)(CCNCc1cc(O)c2cc(F)ccc2n1)N1CCCC1,58.2
24,CC(C)C(C)N(C)Cc1nnc(-c2ccco2)o1 (configuration not stated),66.9
25,CN1CCOC(CNCc2csc(C3CCCCC3)n2)C1 (configuration not stated),13.6
26,CN(C)CC(=O)N1CCC2(CC1)COCCN(c1ncccn1)C2,-13.2
